Over roughly 33,000 sequences, “E-score (-0.5 to 0.5)” has its median near -0.0034; the highest 2% begin near 0.25. The sample as a whole holds a higher share of the highest values than the screen did.

The assay has as its target T1, Yap3 (UniProt P38749).
T1 sequence: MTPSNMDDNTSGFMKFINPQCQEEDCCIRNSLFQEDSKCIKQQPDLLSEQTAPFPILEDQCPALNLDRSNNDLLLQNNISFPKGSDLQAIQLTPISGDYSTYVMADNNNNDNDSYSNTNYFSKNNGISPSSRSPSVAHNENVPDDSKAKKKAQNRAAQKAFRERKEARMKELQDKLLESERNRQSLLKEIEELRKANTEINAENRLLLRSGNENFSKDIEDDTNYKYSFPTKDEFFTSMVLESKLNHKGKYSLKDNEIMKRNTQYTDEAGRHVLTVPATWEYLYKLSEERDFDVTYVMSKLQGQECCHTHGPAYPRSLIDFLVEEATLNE
The assay is described as follows: PBM E-score (8-mer binding enrichment) (E-score (-0.5 to 0.5)); higher = stronger / more preferred TF binding. As to conditions: protein concentration: 100 nM; construct: GST-full length. As to the method: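 Universal 'all 10-mer' protein binding microarrays (Agilent AMADID 015681) probed with GST-tagged S. cerevisiae TFs (full-length or DBD) made by in vitro transcription/translation (PURExpress), about 100-200 nM. Bound TF was detected with fluorescent anti-GST. Each ungapped 8-mer (which stands for itself and its reverse complement) is scored by the PBM enrichment score (E-score), a modified Wilcoxon-Mann-Whitney statistic from -0.5 to +0.5, computed with the Universal PBM Analysis Suite. Scale: above 0.35 generally sequence-specific binding.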
On to ACTACACA, for which the “PBM E-score” value turned out to be 0.258.
In the case of ACGTAATG it was 0.354; in that of AATTAGTG, 0.269; in that of GCCGATCA, 0.00289.
In the case of ACTTGCTA, the “PBM E-score” value was -0.0697.
As for ACACTCGT, the “PBM E-score” value is 0.00445.
Turning to ACCTAAAA, the “PBM E-score” value was 0.0796.
As for GACAAGAA, the “PBM E-score” value is 0.127.
Take GTGACTAA: the “PBM E-score” value worked out at 0.262.
For the sequence GTAATACA, the “PBM E-score” value is 0.273.
In the case of CGTGGATA, the “PBM E-score” value turned out to be -0.0137.
Regarding AGTACGTG, the “PBM E-score” value is -0.0755.
As for GATACTAC, the “PBM E-score” value was 0.0824.
AATCGGGA: the “PBM E-score” value was 0.0297.
In the case of ACTGAAAC, the “PBM E-score” value came to 0.27.
Turning to GTACGAAA, the “PBM E-score” value was 0.173.
With GAGAACAA, the “PBM E-score” value is 0.311.
GATATACA: the “PBM E-score” value was 0.187.
On to TGCGTAAA, for which the “PBM E-score” value is 0.132.
In the case of CAGGCAAG it was -0.0287; in that of AGTATATC, 0.0292; in that of CGTTAGTA, 0.241.
Take AAAATATG: the “PBM E-score” value was found to be 0.256.
For CTGGGCGC, the “PBM E-score” value was -0.229.
As to GTGAACAC, the “PBM E-score” value stood at -0.156.
CGTGCACC: the “PBM E-score” value amounted to -0.0988.
As to AATTTACC, the “PBM E-score” value came to 0.145.
Take ACAAAACA: the “PBM E-score” value came to 0.202.
For GTTTAATA, the “PBM E-score” value came out at 0.272.
For CTCTCTAC, the “PBM E-score” value was found to be 0.111.
Take CGGTAATA: the “PBM E-score” value amounted to 0.202.
Turning to ATTTATAC, the “PBM E-score” value worked out at 0.302.
GTTATGAA: the “PBM E-score” value came to 0.172.
For AGCCCAGA, the “PBM E-score” value was -0.0938.
Consider ATCATAAG, for which the “PBM E-score” value amounted to 0.247.
In the case of CTTTTAAC, the “PBM E-score” value turned out to be 0.0122.
In the case of AAATTACC it was 0.235.
Consider CTATATAA, for which the “PBM E-score” value is 0.121.
For the sequence CCATTACG, the “PBM E-score” value worked out at 0.0884.
In the case of ACAATACG, the “PBM E-score” value worked out at 0.0668.
Regarding AGAATAAA, the “PBM E-score” value worked out at 0.261.
With CGGCCCAG, the “PBM E-score” value was found to be -0.332.
Turning to AGGCTATC, the “PBM E-score” value is -0.203.
In the case of ATACTACC it was 0.0377.
In the case of ACTTGTCC it was 0.0688; in that of CTCTAATC, -0.0693; in that of CATAATGA, 0.118.
For GGGTAGCA, the “PBM E-score” value was -0.108.
As to AACAGTCG, the “PBM E-score” value is -0.0471.
On to CGCAATAG, for which the “PBM E-score” value is 0.105.
As to ACGATCAA, the “PBM E-score” value was 0.0848.
On to ATATATCA, for which the “PBM E-score” value came to 0.118.
Turning to GAACGCAC, the “PBM E-score” value was 0.0357.
Take CCAAGACG: the “PBM E-score” value was found to be -0.148.
GCATAACA: the “PBM E-score” value was 0.157.
As for AACGATAT, the “PBM E-score” value is 0.269.
With CGAATCGA, the “PBM E-score” value was found to be 0.301.
On to GCTTGGAC, for which the “PBM E-score” value was -0.0766.
In the case of ACAAAACG it was 0.173; in that of GGTCGCCA, -0.186.
In the case of CTCAGACA it was 0.087; in that of ATCAATAC, 0.11.
In the case of CGCTGTCA, the “PBM E-score” value came out at -0.151.
On to AATTACAA, for which the “PBM E-score” value is 0.151.
AAATTATC: the “PBM E-score” value amounted to 0.251.
In the case of ACTTACGA, the “PBM E-score” value worked out at 0.315.
In the case of ACAACGCG it was 0.0663.
Turning to CGGTTGAG, the “PBM E-score” value was found to be -0.052.
GCAGTGTA: the “PBM E-score” value was 0.0324.
For GATTTCCA, the “PBM E-score” value is 0.0257.
In the case of AAGAGAGC, the “PBM E-score” value was -0.218.
In the case of CAGTCTAC, the “PBM E-score” value turned out to be -0.192.
As to CCGTGAGA, the “PBM E-score” value is -0.162.
As to GTATTAAC, the “PBM E-score” value turned out to be 0.0508.
In the case of CCGGAAAA it was 0.106; in that of AATTACCC, 0.107.
In the case of CATTTATC it was 0.198; in that of AATGTGAC, 0.145; in that of TAACTAAA, 0.165.
Consider ATAAACAA, for which the “PBM E-score” value was found to be 0.279.
Turning to AATATTAG, the “PBM E-score” value was 0.239.
In the case of GATTACGA it was 0.291; in that of CCTATTAA, 0.0368; in that of ATTAACAG, 0.0676.
Turning to ATTAAAAA, the “PBM E-score” value was determined as 0.285.
With CTTTGTAA, the “PBM E-score” value was 0.27.

For the origin of these results see the supplement of paper PMC3334620.
